# Reference: article PMC7862700, “An all-to-all approach to the identification of sequence-specific readers for epigenetic DNA modifications on cytosine”
# Key:
# Assay in all cases: DAPPL (digital affinity profiling via proximity ligation, sequencing); 10 mM Tris-HCl pH 7.5, 50 mM NaCl, 1 mM DTT, 4% glycerol, room temperature, 30 min; GST-TFs on glutathione beads, 16-mer random dsDNA library, 0.1% formaldehyde crosslink after washing; high values mean tight binding
# Settings in all cases: protein: recombinant; tags: N-terminal GST; dsDNA, one strand shown
# [1] = molecular target: T1, ELK1 (Homo sapiens, UniProt P19419 1-428)
# T1 sequence: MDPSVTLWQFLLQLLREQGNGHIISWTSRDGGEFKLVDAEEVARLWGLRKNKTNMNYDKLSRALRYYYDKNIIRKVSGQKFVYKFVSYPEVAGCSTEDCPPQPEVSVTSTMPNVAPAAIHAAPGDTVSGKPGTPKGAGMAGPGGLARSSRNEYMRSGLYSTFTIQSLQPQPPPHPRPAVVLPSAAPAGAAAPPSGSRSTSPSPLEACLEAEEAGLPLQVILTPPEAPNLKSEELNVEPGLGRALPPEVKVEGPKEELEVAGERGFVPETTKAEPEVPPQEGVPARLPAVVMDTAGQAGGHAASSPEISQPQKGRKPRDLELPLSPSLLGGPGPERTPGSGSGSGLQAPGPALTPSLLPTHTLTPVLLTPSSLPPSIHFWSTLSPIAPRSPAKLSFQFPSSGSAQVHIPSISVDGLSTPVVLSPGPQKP
# In short: (§1)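 A tag-only sample was pooled with DNA-barcoded human transcription factors that had been expressed in yeast as GST fusions and captured on glutathione beads. The pools were incubated for 30 min at room temperature with 200 nmole of a random double-stranded 16-mer DNA library in Tris/NaCl/DTT/glycerol buffer, then washed, crosslinked with 0.1% formaldehyde, proximity-ligated (BsaI/T4 ligase, 1 h, 37 °C), PCR-amplified and sequenced on an Illumina NextSeq500. Binding signal is each hexamer's read frequency for a factor divided by its frequency for the tag-only sample.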
# [2] = molecular target: T2, ERG (Homo sapiens, UniProt P11308 1-479)
# T2 sequence: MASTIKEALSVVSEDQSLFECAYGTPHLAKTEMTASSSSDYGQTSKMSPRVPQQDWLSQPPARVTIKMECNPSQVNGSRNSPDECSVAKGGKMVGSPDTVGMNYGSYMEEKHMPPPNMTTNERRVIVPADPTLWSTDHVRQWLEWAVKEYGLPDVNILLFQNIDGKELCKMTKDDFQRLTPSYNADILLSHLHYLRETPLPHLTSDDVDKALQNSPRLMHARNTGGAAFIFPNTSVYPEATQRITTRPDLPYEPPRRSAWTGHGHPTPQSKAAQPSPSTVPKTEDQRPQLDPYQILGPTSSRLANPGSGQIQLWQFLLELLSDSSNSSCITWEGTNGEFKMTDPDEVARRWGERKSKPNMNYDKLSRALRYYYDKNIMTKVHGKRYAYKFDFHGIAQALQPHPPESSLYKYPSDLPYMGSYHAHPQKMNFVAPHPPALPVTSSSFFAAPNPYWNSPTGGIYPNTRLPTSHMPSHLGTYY
# In short: as §1
# [3] = molecular target: ELF1 (Homo sapiens, UniProt P32519 1-619)
# Chain of ELF1 (P32519 whole entry): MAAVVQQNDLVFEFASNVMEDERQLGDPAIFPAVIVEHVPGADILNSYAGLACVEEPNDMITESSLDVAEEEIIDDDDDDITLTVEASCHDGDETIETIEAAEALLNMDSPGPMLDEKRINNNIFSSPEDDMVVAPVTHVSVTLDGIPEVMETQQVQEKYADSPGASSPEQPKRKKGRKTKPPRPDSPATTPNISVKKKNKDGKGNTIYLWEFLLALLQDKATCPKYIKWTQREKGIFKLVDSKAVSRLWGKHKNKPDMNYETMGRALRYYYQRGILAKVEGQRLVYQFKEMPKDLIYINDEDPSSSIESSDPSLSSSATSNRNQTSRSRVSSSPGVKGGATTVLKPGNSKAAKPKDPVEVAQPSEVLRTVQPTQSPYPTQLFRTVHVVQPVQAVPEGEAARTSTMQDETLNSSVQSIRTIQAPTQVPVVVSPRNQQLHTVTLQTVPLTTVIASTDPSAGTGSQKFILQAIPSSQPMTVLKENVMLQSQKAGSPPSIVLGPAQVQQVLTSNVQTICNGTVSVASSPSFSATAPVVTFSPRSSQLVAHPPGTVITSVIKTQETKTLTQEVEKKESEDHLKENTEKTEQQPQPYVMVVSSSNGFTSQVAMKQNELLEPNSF
# In short: as §1
# [4] = molecular target: T3, EHF (Homo sapiens, UniProt Q9NZC4 1-300)
# T3 sequence: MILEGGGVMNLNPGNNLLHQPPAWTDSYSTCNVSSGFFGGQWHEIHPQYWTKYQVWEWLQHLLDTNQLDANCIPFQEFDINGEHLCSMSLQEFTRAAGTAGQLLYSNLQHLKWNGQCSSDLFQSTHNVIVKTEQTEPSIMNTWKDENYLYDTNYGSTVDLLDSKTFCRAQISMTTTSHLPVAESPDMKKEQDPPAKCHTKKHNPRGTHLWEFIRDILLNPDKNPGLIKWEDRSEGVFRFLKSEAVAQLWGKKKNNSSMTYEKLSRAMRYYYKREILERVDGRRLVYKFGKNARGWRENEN
# In short: as §1
# [5] = molecular target: SPIB (Homo sapiens, UniProt Q01892 1-262)
# Chain of SPIB (Q01892 whole entry): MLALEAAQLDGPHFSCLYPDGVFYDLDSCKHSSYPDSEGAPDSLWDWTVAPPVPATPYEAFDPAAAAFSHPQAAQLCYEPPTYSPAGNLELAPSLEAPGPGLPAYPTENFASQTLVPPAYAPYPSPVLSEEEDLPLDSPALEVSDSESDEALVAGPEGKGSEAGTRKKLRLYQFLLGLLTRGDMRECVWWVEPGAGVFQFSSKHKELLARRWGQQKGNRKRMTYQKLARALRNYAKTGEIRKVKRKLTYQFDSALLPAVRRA
# In short: as §1
# [6] = molecular target: T4, FEV (Homo sapiens, UniProt Q99581 1-238)
# T4 sequence: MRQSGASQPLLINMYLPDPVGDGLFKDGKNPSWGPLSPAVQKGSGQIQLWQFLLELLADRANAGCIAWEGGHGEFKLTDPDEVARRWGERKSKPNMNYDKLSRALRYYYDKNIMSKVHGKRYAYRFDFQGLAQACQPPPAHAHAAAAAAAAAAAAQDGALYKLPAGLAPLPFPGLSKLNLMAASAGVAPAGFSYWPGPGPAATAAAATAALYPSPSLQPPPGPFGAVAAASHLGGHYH
# In short: as §1
# [7] = molecular target: ETV5 (Homo sapiens, UniProt P41161 1-510)
# Chain of ETV5 (P41161 whole entry): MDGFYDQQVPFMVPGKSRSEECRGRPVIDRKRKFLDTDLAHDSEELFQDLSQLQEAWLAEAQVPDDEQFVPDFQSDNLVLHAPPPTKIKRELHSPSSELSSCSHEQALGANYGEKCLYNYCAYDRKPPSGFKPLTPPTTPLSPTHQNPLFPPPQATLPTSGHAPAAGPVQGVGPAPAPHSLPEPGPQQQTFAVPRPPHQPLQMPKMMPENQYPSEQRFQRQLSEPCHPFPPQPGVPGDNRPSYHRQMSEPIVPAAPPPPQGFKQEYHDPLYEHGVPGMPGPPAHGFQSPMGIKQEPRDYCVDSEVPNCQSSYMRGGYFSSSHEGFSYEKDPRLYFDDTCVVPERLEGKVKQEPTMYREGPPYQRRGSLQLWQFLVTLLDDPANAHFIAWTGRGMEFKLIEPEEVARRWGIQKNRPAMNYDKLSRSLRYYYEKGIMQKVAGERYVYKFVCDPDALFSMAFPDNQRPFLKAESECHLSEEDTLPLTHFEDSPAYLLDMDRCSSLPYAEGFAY
# In short: as §1
# [8] = molecular target: ELF4 (Homo sapiens, UniProt Q99607 1-663)
# Chain of ELF4 (Q99607 whole entry): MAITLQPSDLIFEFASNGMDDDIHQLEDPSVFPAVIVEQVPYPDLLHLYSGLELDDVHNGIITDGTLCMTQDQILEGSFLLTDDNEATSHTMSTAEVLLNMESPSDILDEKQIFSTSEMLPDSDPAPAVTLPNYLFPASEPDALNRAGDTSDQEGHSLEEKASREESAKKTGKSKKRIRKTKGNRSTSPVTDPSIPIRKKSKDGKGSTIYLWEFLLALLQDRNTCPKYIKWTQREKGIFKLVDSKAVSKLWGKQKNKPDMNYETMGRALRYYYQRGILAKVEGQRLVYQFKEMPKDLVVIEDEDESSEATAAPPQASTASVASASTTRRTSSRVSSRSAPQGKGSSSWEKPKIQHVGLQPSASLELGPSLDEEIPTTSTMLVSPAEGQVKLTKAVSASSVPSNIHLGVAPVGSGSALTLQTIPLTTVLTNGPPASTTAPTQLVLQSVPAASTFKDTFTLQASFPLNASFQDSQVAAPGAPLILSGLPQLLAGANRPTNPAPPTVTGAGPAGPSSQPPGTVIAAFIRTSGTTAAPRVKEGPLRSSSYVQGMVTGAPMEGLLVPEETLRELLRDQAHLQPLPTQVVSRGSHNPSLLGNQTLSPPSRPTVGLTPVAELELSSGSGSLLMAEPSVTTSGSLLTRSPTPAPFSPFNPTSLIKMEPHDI
# In short: as §1
# [9] = molecular target: T5, ELK4 (Homo sapiens, UniProt P28324-2 1-405)
# T5 sequence: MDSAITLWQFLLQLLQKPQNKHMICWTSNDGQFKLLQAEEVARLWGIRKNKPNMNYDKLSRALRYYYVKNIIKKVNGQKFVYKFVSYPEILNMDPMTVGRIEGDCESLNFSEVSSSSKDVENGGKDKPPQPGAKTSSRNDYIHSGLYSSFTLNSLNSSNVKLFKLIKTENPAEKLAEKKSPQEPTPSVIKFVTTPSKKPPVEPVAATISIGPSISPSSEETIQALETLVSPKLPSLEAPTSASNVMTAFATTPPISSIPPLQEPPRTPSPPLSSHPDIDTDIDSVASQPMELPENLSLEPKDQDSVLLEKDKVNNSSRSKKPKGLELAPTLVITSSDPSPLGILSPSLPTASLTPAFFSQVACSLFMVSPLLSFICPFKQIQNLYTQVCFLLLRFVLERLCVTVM
# In short: as §1
# [10] = molecular target: ETV1 (Homo sapiens, UniProt P50549 1-477)
# Chain of ETV1 (P50549 whole entry): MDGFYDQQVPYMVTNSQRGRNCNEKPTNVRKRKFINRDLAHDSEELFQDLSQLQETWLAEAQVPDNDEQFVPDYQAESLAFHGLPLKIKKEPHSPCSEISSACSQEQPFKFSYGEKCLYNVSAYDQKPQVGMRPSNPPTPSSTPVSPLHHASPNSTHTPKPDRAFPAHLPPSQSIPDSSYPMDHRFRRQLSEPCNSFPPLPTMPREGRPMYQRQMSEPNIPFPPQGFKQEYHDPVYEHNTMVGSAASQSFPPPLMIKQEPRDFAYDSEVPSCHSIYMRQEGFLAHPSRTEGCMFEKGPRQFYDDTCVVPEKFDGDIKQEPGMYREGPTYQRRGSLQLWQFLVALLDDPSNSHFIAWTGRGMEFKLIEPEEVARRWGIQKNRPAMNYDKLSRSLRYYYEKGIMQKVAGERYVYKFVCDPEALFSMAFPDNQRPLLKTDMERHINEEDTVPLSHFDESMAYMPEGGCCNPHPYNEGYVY
# In short: as §1
# [11] = molecular target: T6, ERF (Homo sapiens, UniProt P50548 1-548)
# T6 sequence: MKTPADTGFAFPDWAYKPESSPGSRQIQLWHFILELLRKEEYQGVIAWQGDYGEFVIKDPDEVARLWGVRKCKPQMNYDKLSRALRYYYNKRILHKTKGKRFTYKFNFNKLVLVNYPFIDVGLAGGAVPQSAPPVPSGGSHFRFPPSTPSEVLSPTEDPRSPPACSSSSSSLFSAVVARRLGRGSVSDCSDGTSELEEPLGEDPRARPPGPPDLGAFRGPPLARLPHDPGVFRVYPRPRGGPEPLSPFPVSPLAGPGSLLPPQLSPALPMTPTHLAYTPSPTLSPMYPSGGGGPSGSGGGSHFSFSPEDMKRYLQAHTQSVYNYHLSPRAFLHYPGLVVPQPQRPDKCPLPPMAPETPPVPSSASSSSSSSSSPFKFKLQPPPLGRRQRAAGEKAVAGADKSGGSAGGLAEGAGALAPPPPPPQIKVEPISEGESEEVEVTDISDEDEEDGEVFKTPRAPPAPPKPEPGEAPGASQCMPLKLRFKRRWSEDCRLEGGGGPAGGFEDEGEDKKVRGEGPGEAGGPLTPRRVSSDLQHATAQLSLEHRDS
# In short: as §1
# [12] = molecular target: T7, ETV3L (Homo sapiens, UniProt Q6ZN32 1-361)
# T7 sequence: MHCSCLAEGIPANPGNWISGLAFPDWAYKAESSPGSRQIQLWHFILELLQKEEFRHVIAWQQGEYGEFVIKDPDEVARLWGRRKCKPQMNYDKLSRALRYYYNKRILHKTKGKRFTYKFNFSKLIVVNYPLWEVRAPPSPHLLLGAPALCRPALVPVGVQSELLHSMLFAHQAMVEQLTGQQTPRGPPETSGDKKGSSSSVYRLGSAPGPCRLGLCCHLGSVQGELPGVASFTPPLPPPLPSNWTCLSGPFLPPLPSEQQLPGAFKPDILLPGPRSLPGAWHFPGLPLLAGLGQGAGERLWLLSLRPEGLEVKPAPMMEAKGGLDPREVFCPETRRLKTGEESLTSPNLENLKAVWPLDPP
# In short: as §1
# [13] = molecular target: T8, ETS2 (Homo sapiens, UniProt P15036 1-469)
# T8 sequence: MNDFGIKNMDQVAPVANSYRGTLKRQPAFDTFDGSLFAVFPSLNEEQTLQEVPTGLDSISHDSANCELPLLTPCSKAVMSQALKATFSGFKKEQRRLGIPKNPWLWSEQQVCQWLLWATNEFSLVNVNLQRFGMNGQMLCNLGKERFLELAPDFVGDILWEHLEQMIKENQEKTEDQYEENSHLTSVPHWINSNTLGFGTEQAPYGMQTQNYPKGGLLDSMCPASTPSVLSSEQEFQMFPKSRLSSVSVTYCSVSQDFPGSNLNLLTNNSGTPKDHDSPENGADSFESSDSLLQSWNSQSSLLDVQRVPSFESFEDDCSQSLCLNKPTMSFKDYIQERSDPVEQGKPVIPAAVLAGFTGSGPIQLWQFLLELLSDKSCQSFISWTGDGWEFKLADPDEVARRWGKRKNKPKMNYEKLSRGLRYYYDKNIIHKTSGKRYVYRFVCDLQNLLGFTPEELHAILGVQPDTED
# In short: as §1
# [14] = molecular target: T9, SPDEF (Homo sapiens, UniProt O95238 1-335)
# T9 sequence: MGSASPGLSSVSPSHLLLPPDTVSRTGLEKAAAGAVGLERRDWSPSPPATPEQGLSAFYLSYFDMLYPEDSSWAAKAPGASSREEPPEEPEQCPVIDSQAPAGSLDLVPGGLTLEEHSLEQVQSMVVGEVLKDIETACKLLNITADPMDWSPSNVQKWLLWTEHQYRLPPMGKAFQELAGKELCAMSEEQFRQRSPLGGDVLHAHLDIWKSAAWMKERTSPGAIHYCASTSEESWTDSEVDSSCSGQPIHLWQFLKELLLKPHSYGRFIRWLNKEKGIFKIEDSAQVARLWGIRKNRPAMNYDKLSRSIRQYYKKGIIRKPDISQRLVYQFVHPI
# In short: as §1
# [15] = molecular target: T10, ETV7 (Homo sapiens, UniProt Q9Y603 1-341)
# T10 sequence: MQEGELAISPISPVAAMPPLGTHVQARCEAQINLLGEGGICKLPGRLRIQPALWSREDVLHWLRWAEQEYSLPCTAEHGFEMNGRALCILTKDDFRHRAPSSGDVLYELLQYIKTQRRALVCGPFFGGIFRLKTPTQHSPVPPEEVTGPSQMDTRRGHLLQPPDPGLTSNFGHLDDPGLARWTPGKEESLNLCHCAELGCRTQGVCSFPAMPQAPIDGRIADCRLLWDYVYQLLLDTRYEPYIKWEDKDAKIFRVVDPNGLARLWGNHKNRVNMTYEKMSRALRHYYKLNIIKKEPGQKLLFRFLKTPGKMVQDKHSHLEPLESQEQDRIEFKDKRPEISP
# In short: as §1
# [16] = molecular target: T11, ETV3 (Homo sapiens, UniProt P41162-2 1-143)
# T11 sequence: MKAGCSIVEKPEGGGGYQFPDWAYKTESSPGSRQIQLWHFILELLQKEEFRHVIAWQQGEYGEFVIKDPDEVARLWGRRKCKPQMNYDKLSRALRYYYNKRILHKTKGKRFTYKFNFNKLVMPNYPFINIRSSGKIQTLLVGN
# In short: as §1
# [17] = molecular target: ETV6 (Homo sapiens, UniProt P41212 1-452)
# Chain of ETV6 (P41212 whole entry): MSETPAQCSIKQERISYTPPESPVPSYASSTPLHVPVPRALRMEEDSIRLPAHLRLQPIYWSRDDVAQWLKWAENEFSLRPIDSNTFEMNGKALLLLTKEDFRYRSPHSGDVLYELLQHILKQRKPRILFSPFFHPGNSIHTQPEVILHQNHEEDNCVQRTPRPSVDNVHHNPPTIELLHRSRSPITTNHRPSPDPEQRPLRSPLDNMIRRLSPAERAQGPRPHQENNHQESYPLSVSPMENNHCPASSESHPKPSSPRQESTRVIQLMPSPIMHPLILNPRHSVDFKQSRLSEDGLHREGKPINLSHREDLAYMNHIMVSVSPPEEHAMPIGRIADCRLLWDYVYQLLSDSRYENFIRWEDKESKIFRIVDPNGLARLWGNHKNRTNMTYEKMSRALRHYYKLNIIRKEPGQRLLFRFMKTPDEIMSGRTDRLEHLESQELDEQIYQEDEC
# In short: as §1
sequence,measurement,setting,value
GGTACA,binding signal,[1],"1.08 fold enrichment (6-mer frequency, TF over GST control)"
same,binding signal,[2],"1.09 fold enrichment (6-mer frequency, TF over GST control)"
same,binding signal,[3],"1.03 fold enrichment (6-mer frequency, TF over GST control)"
same,binding signal,[4],"1.05 fold enrichment (6-mer frequency, TF over GST control)"
same,binding signal,[5],"1.11 fold enrichment (6-mer frequency, TF over GST control)"
same,binding signal,[6],"1.03 fold enrichment (6-mer frequency, TF over GST control)"
same,binding signal,[7],"1.05 fold enrichment (6-mer frequency, TF over GST control)"
same,binding signal,[8],"1 fold enrichment (6-mer frequency, TF over GST control)"
same,binding signal,[9],"1.11 fold enrichment (6-mer frequency, TF over GST control)"
same,binding signal,[10],"1.07 fold enrichment (6-mer frequency, TF over GST control)"
same,binding signal,[11],"1.09 fold enrichment (6-mer frequency, TF over GST control)"
same,binding signal,[12],"1.04 fold enrichment (6-mer frequency, TF over GST control)"
same,binding signal,[13],"1.03 fold enrichment (6-mer frequency, TF over GST control)"
same,binding signal,[14],"1.11 fold enrichment (6-mer frequency, TF over GST control)"
same,binding signal,[15],"1.11 fold enrichment (6-mer frequency, TF over GST control)"
same,binding signal,[16],"1.09 fold enrichment (6-mer frequency, TF over GST control)"
same,binding signal,[17],"1.11 fold enrichment (6-mer frequency, TF over GST control)"
